For assay [1], the system named is MILI (PIWIL2) piRISC loaded with L1MC piRNA (26 nt). Nature of the assay: pre-steady-state target cleavage rate (min^-1); guide: L1MC piRNA 5'p-UAACUAAAUACUAUGCAAGCUGUAGG; higher = faster piRNA-guided slicing of the target. The following applies: auxiliary factor: 500 nM mouse GTSF1. In a few lines:
(§1)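 Reactions were run for 0–8 or 0–960 min at 33 °C in HEPES–potassium acetate buffer, combining 1 nM active affinity-purified piRISC with one synthetic guide, […] transcribed, DNA-blocked target RNA library and, in some cases, 500 nM GTSF1 partner protein. Sequencing of uncleaved targets followed, with normalisation to depth and to weakly complementary targets. Three trials were pooled, k3 was capped at 0.0001 min^-1, and the pre-steady-state cleavage rate was taken from a burst-and-steady-state fit.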

In assay [2] the test system is EfPiwi piRISC loaded with L1MC piRNA (26 nt). Nature of the assay: pre-steady-state target cleavage rate (min^-1); auxiliary factor: 500 nM Ephydatia muelleri Gtsf1; guide: L1MC piRNA 5'p-UAACUAAAUACUAUGCAAGCUGUAGG; MIWI and MILI are mouse PIWI proteins and EfPiwi is from a freshwater sponge; tags in brackets are library labels; higher = faster piRNA-guided slicing of the target. The essentials:
as §1

± gives the standard deviation. Bounds are passed on as bounds.

Turning to UCCUCGAUCAGCUUGCAUAGUAUUUUCAAA, the results for the “pre-steady-state target cleavage rate” value in assay [1] and in assay [2] were 0.0652 ± 0.014 and 0.00433 ± 0.0023, respectively. On to UCCUGGAUGUGCAAGCAUAGUAUUUAGAAA, for which the results for the “pre-steady-state target cleavage rate” value in assay [1] and in assay [2] were 0.0135 ± 0.0052 and 0.00423 ± 0.0039, respectively.

On to UCCUGGUACAGGUUGCAUAGAAUUUAGUUA, for which the “pre-steady-state target cleavage rate” value was found to be 0.0804 ± 0.021 in assay [1] and 0.00277 ± 0.0022 in assay [2]. The matching figures for UCCUCCUACAGCUUGCAAACUAUUUAGUUA: 0.0393 ± 0.0078 and 0.00937 ± 0.0039. The matching figures for UCCUGGUACAGCUUGCAUUGUAUUUUGUUA: 0.0604 ± 0.018 and 0.00266 ± 0.0026. In the same order, the values of UCCUCCUACAGCUUGCAAAGUAUUUUCAAA are 0.0849 ± 0.023 and 0.00286 ± 0.0028. Turning to UCCUCCUACAGCUUGCAUACUAAUUAGUUA, the “pre-steady-state target cleavage rate” value in assay [1] was 0.0267 ± 0.0069; in assay [2], 0.00358 ± 0.0017. The matching figures for UCCUCCUACAGCUUGCAUAGUUUAUAGUUA: 0.0469 ± 0.011 and 0.00613 ± 0.0033. The matching figures for “UCCUGGAUGUCGAACCAUAGUAUUUACAAA [g5:g15:cont:t1A]”: below 0.0001 and below 0.0001. Consider UCCUCCUACAGCUUGCAUAGUAUAUUCAAA, for which the entries for the “pre-steady-state target cleavage rate” value in assay [1] and in assay [2] were 0.125 ± 0.025 and 0.00316 ± 0.0027, respectively.

For the sequence UCCUGGAUCAGCUUGCAAUAGUAUUUAGUUA, the results for the “pre-steady-state target cleavage rate” value in assay [1] and in assay [2] were 0.00703 ± 0.0039 and 0.0153 ± 0.0038, respectively. With UCCUCCUACAGCUUGCAUAGUUUUUACAAA, the “pre-steady-state target cleavage rate” value stood at 0.0506 ± 0.013 in assay [1] and 0.00552 ± 0.0037 in assay [2]. In the same order, the values of UCCUGGAUGAGCUUGCAUAGUAUUAAGAAA are 0.0183 ± 0.0092 and 0.004 ± 0.0026. For UCCUGGAUGUGCUUGUCAUAGUAUUUAGUUA, the “pre-steady-state target cleavage rate” value in assay [1] came to 0.0294 ± 0.0075; in assay [2], 0.00492 ± 0.0031. The matching figures for UCCUGGUAGUGCUUGCAUAGUAUUUAGAAA: 0.0343 ± 0.013 and 0.00197 ± 0.0017. In the same order, the values of UCCUCCUAGAGCUUGCAUAGAAUUUAGUUA are 0.0513 ± 0.0099 and 0.00468 ± 0.0013.

With UCCUGCUACAGCUUGCAUAGUAUUUAGAAA, the “pre-steady-state target cleavage rate” value in assay [1] amounted to 0.157 ± 0.032; in assay [2], 0.00439 ± 0.0012. Turning to UCCUGCUACAGCUUGCAUAGUAUUUAAUUA, the “pre-steady-state target cleavage rate” value came out at 0.126 ± 0.03 in assay [1] and 0.00612 ± 0.0025 in assay [2]. The matching figures for UCCUGCUACAGCUUGCUUAGUAUUUAGAUA: 0.0729 ± 0.015 and 0.00495 ± 0.0028. The matching figures for UCCUGGAACAGCUUGCAUAGUAUAUUGUUA: 0.153 ± 0.029 and 0.00533 ± 0.0022. The matching figures for UCCUCCUACAGCUUCCAUAGUAUUUAGUAA: 0.0254 ± 0.011 and 0.0037 ± 0.0018.

Take UCCUCCUACAGCUUGCAUUGUAUUUACAAA: the “pre-steady-state target cleavage rate” value in assay [1] turned out to be 0.0269 ± 0.0098; in assay [2], 0.00314 ± 0.003.

For UCCUGCUACAGCUAGCAUAGUAUUUUGUUA, the “pre-steady-state target cleavage rate” value is 0.244 ± 0.031 in assay [1] and 0.0057 ± 0.0021 in assay [2].

For UCCUGCUACAGCUAGCAUAGUAUUAAGUUA, the “pre-steady-state target cleavage rate” value was 0.3 ± 0.032 in assay [1] and 0.00662 ± 0.0026 in assay [2].

Consider UCCUGGAUCAGCUUGGAUAGUAUUUUGUUA, for which the entries for the “pre-steady-state target cleavage rate” value in assay [1] and in assay [2] were 0.117 ± 0.021 and 0.00346 ± 0.0027, respectively.

On to UCCUGGAUGACCUAGCAUAGUAUUUAGUUA, for which the “pre-steady-state target cleavage rate” value is 0.0953 ± 0.022 in assay [1] and 0.0121 ± 0.0072 in assay [2]. The matching figures for UCCUGCUACAGCUUCCAUAGUAUUUAGUAA: 0.0172 ± 0.0082 and 0.00255 ± 0.0016.

For the sequence UCCUGGAACAGCUUGCAUAAGUAUUUAGUUA, the “pre-steady-state target cleavage rate” value in assay [1] came out at 0.00757 ± 0.004; in assay [2], 0.00284 ± 0.0024. In the case of UCCUGGAACAGCUUGCAUAUUAUUUAGUUA, the “pre-steady-state target cleavage rate” value came to 0.0696 ± 0.008 in assay [1] and 0.0169 ± 0.0055 in assay [2].

On to UCCUCCUAGUGCUUGCAUAGUAUUUACAAA, for which the figures for the “pre-steady-state target cleavage rate” value in assay [1] and in assay [2] were 0.0188 ± 0.0067 and 0.00293 ± 0.0029, respectively. In the same order, the values of UCCUGGAACAGCUUGCAUAGUAUAAAGUUA are 0.196 ± 0.029 and 0.00389 ± 0.0023.

As to UCCUCCUACAGCUUGGAUAGAAUUUAGUUA, the entries for the “pre-steady-state target cleavage rate” value in assay [1] and in assay [2] were 0.0614 ± 0.015 and 0.00574 ± 0.0016, respectively. The matching figures for UCCUGGAUGUGCUUGCAUAGUAUUUACGUUA: 0.129 ± 0.026 and 0.00702 ± 0.0042. In the same order, the values of UCCUGCUACAGCUUGCAUACUAAUUAGUUA are 0.0334 ± 0.0091 and 0.00252 ± 0.0014. The matching figures for UCCUCCUACAGCUUGCAUAGAUUUUAGAAA: 0.0147 ± 0.0053 and 0.00312 ± 0.0024. On to UCCUGCUACAGCUUGCAUAGUAUUGAGUUA, for which the “pre-steady-state target cleavage rate” value was 0.114 ± 0.027 in assay [1] and 0.00424 ± 0.0019 in assay [2]. In the same order, the values of UCCUCCUACAGCUUGCAUAGUAUUUUGAAA are 0.148 ± 0.03 and 0.00602 ± 0.0032. The matching figures for UCCUCCUACAGCUUGCAUAGAAUUUAGUAA: 0.148 ± 0.035 and 0.00443 ± 0.0022. For the sequence UCCUCCUACAGCUUGCAUAGAUUUUAGUAA, the “pre-steady-state target cleavage rate” value in assay [1] stood at 0.0588 ± 0.015; in assay [2], 0.00392 ± 0.0025. In the same order, the values of UCCUCCUUGUGCUUGCAUAGUAUUUACAAA are 0.0181 ± 0.0068 and 0.00376 ± 0.0032. The matching figures for UCCUGGAACAGCUUCCAUAGUAUUUAGUAA: 0.0767 ± 0.03 and 0.00376 ± 0.0014. Take UCCUGGUACAGCUUGCAUAGUAUUUUGUAA: the “pre-steady-state target cleavage rate” value amounted to 0.03 ± 0.0099 in assay [1] and 0.00379 ± 0.0027 in assay [2]. In the same order, the values of UCCUCCUACAGCUUGCAUAGUAUAUACAAA are 0.0968 ± 0.025 and 0.00313 ± 0.003.

For the sequence UCCUCCUACAGCUUGCAUAGUAUUAAGAAA, the “pre-steady-state target cleavage rate” value in assay [1] is 0.159 ± 0.036; in assay [2], 0.0051 ± 0.0031. In the same order, the values of UCCUGGAACAGCUUGCAUAGAAUUUAGUAA are 0.0627 ± 0.014 and 0.00292 ± 0.002. In the same order, the values of UCCUGGAACAGCUAGCAUAGUAUUUACAAA are 0.0718 ± 0.019 and 0.00337 ± 0.0029.

Turning to UCCUGGAACAGCUUGCAUACUAUUUUGUUA, the entries for the “pre-steady-state target cleavage rate” value in assay [1] and in assay [2] were 0.0261 ± 0.0092 and 0.00252 ± 0.0023, respectively. In the same order, the values of UCCUGGAACAGCUUGCAUAGUAUAUAGUAA are 0.124 ± 0.022 and 0.00251 ± 0.0017.

For the sequence UCCUGGAUGACCUUGCAUAGUAUUUAGAUA, the results for the “pre-steady-state target cleavage rate” value in assay [1] and in assay [2] were 0.115 ± 0.034 and 0.00355 ± 0.0027, respectively. In the same order, the values of UCCUCCUACAGCUUGCAUAGUUUUUAGUAA are 0.0743 ± 0.015 and 0.005 ± 0.0022. As for UCCUGCUACAGCUUGCAUAGUUUUUAGUAA, the figures for the “pre-steady-state target cleavage rate” value in assay [1] and in assay [2] were 0.0393 ± 0.011 and 0.00424 ± 0.0013, respectively. The matching figures for UCCUGCUACAGCUUGCAUAGUAAAAAGUUA: 0.214 ± 0.036 and 0.00305 ± 0.0016.

As to UCCUGGAUGAGCUUCCAUAGUAUUUAGUUA, the “pre-steady-state target cleavage rate” value came to 0.0222 ± 0.011 in assay [1] and 0.00346 ± 0.0018 in assay [2]. Consider UCCUCCUACAGCUUGCAUAGAUUUAGUUA, for which the “pre-steady-state target cleavage rate” value in assay [1] was determined as 0.00908 ± 0.0047; in assay [2], 0.00442 ± 0.0029. The matching figures for UCCUCGUACAGCUUGCAUAGUAUUUACAAA: 0.105 ± 0.025 and 0.00271 ± 0.0024. Take UCCUGCUACAGCUUGCAUAGUUUUUACAAA: the “pre-steady-state target cleavage rate” value in assay [1] was determined as 0.0689 ± 0.019; in assay [2], 0.00339 ± 0.0026. Turning to UCCUGGAUGAGCUUGCAUAGUAUUAAGAUA, the “pre-steady-state target cleavage rate” value in assay [1] was found to be 0.00532 ± 0.0045; in assay [2] it was 0.00505 ± 0.003. With UCCUCCUACAGCUUGCAUAGUAAAAAGAAA, the entries for the “pre-steady-state target cleavage rate” value in assay [1] and in assay [2] were 0.075 ± 0.02 and 0.00287 ± 0.0026, respectively.

As for UCCUGCUACAUGCUUGCAUAGUAUUUAGUUA, the “pre-steady-state target cleavage rate” value in assay [1] stood at 0.0998 ± 0.021; in assay [2], 0.00438 ± 0.002. As to UCCUCCUACAGCUAGCAUAGUAUUUAGAAA, the “pre-steady-state target cleavage rate” value in assay [1] amounted to 0.113 ± 0.021; in assay [2], 0.00378 ± 0.0016. The matching figures for UCCUGGUACAGCUUGCACUAGUAUUUAGUUA: 0.109 ± 0.027 and 0.00323 ± 0.0029. The matching figures for UCCUGCUACACCUUGCAUACUAUUUAGUUA: 0.0767 ± 0.022 and 0.00403 ± 0.0024. In the case of UCCUGGAUCAGCUUGCAUAGUUUUUAGAUA, the “pre-steady-state target cleavage rate” value amounted to 0.0159 ± 0.0066 in assay [1] and 0.00428 ± 0.0026 in assay [2].

UCCUGCUACAGCUUGCAUAGUAUUUUCAUA: the “pre-steady-state target cleavage rate” value is 0.151 ± 0.044 in assay [1] and 0.00529 ± 0.0027 in assay [2]. Take UCCUGGAUGUCGAACCAUAGAUAUUAGUUA: the “pre-steady-state target cleavage rate” value in assay [2] was below 0.0001. In the case of UCCUGCUACAGCUUGCAUAGUAAUUUGUUA, the “pre-steady-state target cleavage rate” value in assay [1] is 0.245 ± 0.053; in assay [2], 0.00579 ± 0.002. In the same order, the values of UCCUCCUACAGCUUGCAUUGUAUUUAGAUA are 0.119 ± 0.019 and 0.00539 ± 0.0029. In the same order, the values of UCCUCCUACAGCUUCCAUAGUAUUUAGUUA are 0.0831 ± 0.025 and 0.0042 ± 0.0019.

Take UCCUGGAUGUCGAACGUUAGUAUGUUAGUUA: the “pre-steady-state target cleavage rate” value in assay [2] is below 0.0001.

On to UCCUGGAUGAGCUAGCAUAGUAUUUAGAUA, for which the “pre-steady-state target cleavage rate” value in assay [1] stood at 0.168 ± 0.028; in assay [2], 0.00406 ± 0.002. In the same order, the values of UCCUCCUACAGCUUGCAUAGUAAAUUCAAA are 0.125 ± 0.03 and 0.00279 ± 0.0021.

Source of the values: the supplement of paper PMC10338343.
